Experimental data published in ChEMBL document CHEMBL4513137, “CO-ADD screening of University of Manchester (UK) compounds”.
Results with a measured potency or affinity are listed apart.

Key:
Staphylococcus aureus = conditions: Concentration 32 ug.mL-1; ASSAY_TEST Inhibition of Bacterial Growth; detection method Absorption (OD600); MEDIA CAMHB; plate type 384well; NBS; CORNING #3640; time 18 hr
Escherichia coli = conditions: Concentration 32 ug.mL-1; ASSAY_TEST Inhibition of Bacterial Growth; detection method Absorption (OD600); MEDIA CAMHB; plate type 384well; NBS; CORNING #3640; time 18 hr

Row | SMILES | Inhibition (Staphylococcus aureus) | Inhibition (Escherichia coli)
1 | O=[N+]([O-])c1ccc(-c2ccccc2N(Cc2ccccc2)c2ccccc2)cc1 | 20.79% | 4.24%
2 | O=[N+]([O-])c1ccc(-c2ccccc2Nc2ccccc2)cc1 | -5.74% | 3.34%
3 | CN(c1ccccc1)c1ccccc1-c1ccc([N+](=O)[O-])cc1 | 9.33% | -0.45%
4 | O=[N+]([O-])c1ccc(-c2ccccc2Nc2ccccc2)cc1C(F)(F)F | 23.3% | 4.01%
5 | O=[N+]([O-])c1ccc(-c2ccccc2Nc2ccccc2)cc1F | 18.96% | 3.69%
6 | Cc1cccc(C)c1Nc1ccccc1-c1ccccc1[N+](=O)[O-] | 57.09% | 4.01%
7 | O=[N+]([O-])c1ccc(-c2c(Nc3ccccc3)cccc2-c2ccccc2)cc1 | 23.01% | -0.69%
8 | COc1cc([N+](=O)[O-])ccc1-c1ccccc1Nc1ccccc1 | 23.48% | -2.88%
9 | COc1cccc(Nc2ccccc2)c1-c1c(Cl)cc(Br)cc1Cl | 19.63% | 4.62%
10 | O=[N+]([O-])c1ccc(-c2ccccc2Nc2ccccc2Br)cc1 | 15.02% | -1.08%
11 | COc1cc([N+](=O)[O-])ccc1-c1c(Nc2ccccc2)cccc1OC | 27.31% | 7.58%
12 | N#Cc1ccc(-c2ccccc2Nc2ccccc2)cc1 | 12.74% | -6.88%
13 | COc1ccc(Nc2ccccc2-c2ccc([N+](=O)[O-])cc2)cc1 | 17.68% | -1.45%
14 | Cc1cc(C)c(Nc2ccccc2-c2ccc([N+](=O)[O-])cc2)c(C)c1 | -5.17% | 1.23%
15 | O=[N+]([O-])c1ccc(-c2cccc3c2[nH]c2ccccc23)cc1 | 21.52% | 3.84%
16 | COc1cccc(N(C)c2cccc(OC)c2-c2ccc([N+](=O)[O-])cc2C)c1 | 23.07% | 1.91%
17 | CC[C@@H](Nc1ccccc1-c1c(Cl)cc(Br)cc1Cl)c1ccccc1 | 29.88% | 4.43%
18 | c1ccc(Nc2ccccc2-c2ncccn2)cc1 | 6.34% | 1.3%
19 | O=[N+]([O-])c1ccc(-c2c(Nc3ccccc3)ccc3ccccc23)cc1 | 8.24% | -0.39%
20 | O=[N+]([O-])c1cc(Cl)c(-c2ccccc2Nc2ccccc2)c(Cl)c1 | 19.61% | -7.56%
21 | Clc1cc(Br)cc(Cl)c1-c1ccccc1Nc1ccccc1 | 22.27% | -3.79%
22 | O=[N+]([O-])c1ccc(-c2ccccc2Nc2ccccc2)c(Cl)c1 | 13.69% | -8.34%
23 | Cc1cc([N+](=O)[O-])ccc1-c1ccccc1N(C)c1ccccc1 | -10.68% | 0.54%
24 | CC(=O)c1ccc(-c2ccccc2Nc2ccccc2)cc1 | 12.03% | 6.5%
25 | COc1cccc(Nc2ccccc2)c1-c1ccc([N+](=O)[O-])cc1 | 23.81% | 7.82%
26 | Cc1ccccc1Nc1ccccc1-c1ccc([N+](=O)[O-])cc1 | 21.4% | -4.33%
27 | O=[N+]([O-])c1ccc2c3ccccc3n(-c3ccccc3)c2c1 | 11.65% | -9.21%
